The list is not random: actives were taken first. Their share in the collection is about 17%.
TDP1 cell noCPT: qHTS for Inhibitors of human tyrosyl-DNA phosphodiesterase 1 (TDP1): qHTS in cells in absence of CPT; DT40 Tdp1-/- hTDP1 cells, no CPT, ATP luminescence, 48 h; Potency, µM (titrated, usually from 46.2 µM), most hits filed as inhibitors; hit rate 15% among 420,000; further: nearly all actives have a fitted effect of over 55% in size
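Cells were dispensed at 400 per well, compounds added by pin tool, plates incubated ≥48 hr at 37 °C, then CellTiter-Glo added for 30 min at room temperature before luminescence reading. Line: DT40 Tdp1-/- complemented with hTDP1; camptothecin omitted.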
DT40 TDP1 CPT: DT40-hTDP1 cell growth loss with CPT | AID 686979 | chicken DT40 Tdp1-/-;hTDP1 cells + 20 nM CPT, ATP luminescence, 48 h | hit rate 12% among 420,000 | Potency, µM (titrated, usually from 46.2 µM), actives largely listed as inhibitors; further: nearly all actives have a fitted effect of over 55% in size
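Chicken DT40 Tdp1-/- cells stably complemented with human TDP1 were seeded at 400 cells/well in medium containing 20 nM camptothecin, exposed to pin-transferred compounds, and grown at 37 °C for at least 48 hr. Viability was read as ATP luminescence.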
HT1080NT lethal: kills 2HG-producing HT-1080-NT fibrosarcoma cells; HT-1080-NT fibrosarcoma viability, CellTiter-Glo ATP luminescence, 48 h; Potency, µM (highest dose often 46.1 µM), usual class: cytotoxic; hit rate 1.6% among 360,000; AID 686970;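 further: NT is the 2HG producing partner of a matched IDH1 knockdown line; nearly all actives have a fitted effect of over 55% in size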
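A 48-hour cytotoxicity screen used HT-1080-NT cells plated 2 hours before compound delivery. ATP-based CellTiter-Glo luminescence measured viability, normalized to DMSO and no-cell controls.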
HepG2 tox: kills HepG2 cells in TGF-b inhibitor counter-screen; HepG2 CAGA-GFP viability, ATP luminescence, 18 h; Potency, µM (titrated, usually from 46.1 µM), usual class: cytotoxic; hit rate 0.76% among 410,000
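HepG2 CAGA-GFP cells (1000/well, DMEM with 1% FBS) received compound, then TGF-beta at 500 pg/mL final, and were incubated 18 hours at 37 degrees C. Viability was read by CellTiter-Glo luminescence. Media-only wells were set as complete cell-killing and DMSO as no toxicity.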
TGFb inhibitor: inhibitors of TGF-b signaling. hit rate 1.2% among 410,000. Potency, µM (doses to about 46.1 µM), most hits filed as inhibitors. HepG2 CAGA-GFP TGF-b/SMAD3 reporter, GFP fluorescence, 18 h; TGF-beta stimulated, 500 pg/mL final. AID 588855; further: nearly all actives have a fitted effect of over 65% in size
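Smad-responsive CAGA-GFP expression was quantified in HEPG2 cells exposed to compounds and 500 pg/mL final TGF-beta for 18 h at 37 degrees C; unstimulated wells defined full inhibition.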
HT1080 IDH1KD tx: kills HT-1080 cells with IDH1 knockdown; HT-1080 IDH1 knockdown viability, ATP luminescence, 48 h; Potency, µM (top dose mostly 46.1 µM), actives largely listed as cytotoxic; hit rate 2% among 360,000; AID 686971
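In this qHTS, HT-1080 cells depleted of IDH1 are exposed for 48 h at 37 °C to compound titrations. Toxicity is scored from CellTiter-Glo luminescence, with DMSO as full viability and medium alone as none.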
Hits are given with their value; i = inactive; ? = inconclusive; nt = not tested or not shown; [ ] = dose if it differs, or a comment. The call rests on the fitted dose curve; in most records, active means well fitted curve in the direction sought with a large enough effect; inconclusive means small, poorly fitted or top-dose-only effect, or another doubt; inactive means no such curve, though single readings can be large; an effect the other way counts as inactive or inconclusive.

SMILES	TDP1 cell noCPT	DT40 TDP1 CPT	HT1080NT lethal	HepG2 tox	TGFb inhibitor	HT1080 IDH1KD tx
Cc1ccc(NC2=CC(=O)C(=O)c3ccccc32)c(C)c1	18µM	4.6µM	i	5µM	?	i
O=C(NCCc1ccccn1)c1ccc(OC2CCN(CCc3ccccc3)CC2)cc1	i	i	i	i	i	i
Cc1cc(C)cc(C(=O)Nc2ccc(N3CCN(C(=O)c4ccco4)CC3)cc2)c1	16.4µM	?	i	i	i	i
CCN(C(=O)c1ccc2c(SCC(=O)O)c3c(nc2c1)CCC3)c1cc(Cl)ccc1OC	i	i	i	i	i	i
COc1ccccc1NS(=O)(=O)c1cccc(NC(=O)Nc2cccc(Cl)c2)c1	21µM	21µM	i	14µM	?	?
O=c1c2c(nc3c(-c4cccc5ccccc45)c[nH]n13)CCC2	?	25µM	i	i	i	i
CN1CCN(C(=O)c2ccc3c(c2)N(Cc2ccccc2)CCS3)CC1	?	?	i	i	i	i
COc1cccc(CNC(=O)c2sc3nc(C)cc(C)c3c2-n2cccc2)c1OC	?	23.1µM	nt	i	?	nt
COc1cc(OC)cc(C(=O)Nc2ccccc2-c2nc3ccccc3s2)c1	5.8µM	10µM	nt	i	i	nt
CCCn1c(/C=N/Nc2nc3ccccc3[nH]2)nc2ccccc21	?	?	?	i	?	?
NC(=O)c1ccccc1NC(=O)c1ccccc1Cl	?	i	i	i	i	i
Cc1ccc(CNC(=O)Cn2cnc3c(NC(=O)OCc4ccccc4)ncnc32)o1	i	i	i	i	i	i
O=C(Nc1cccc(-c2nc3ncccc3o2)c1)c1ccccc1	12µM	?	i	i	i	i
Oc1cc(O)cc(-c2cc3ccc(O)cc3o2)c1	?	i	i	i	i	i
CCc1ccc(Oc2nnnn2-c2ccc(C(N)=O)cc2)cc1	i	i	i	i	i	i
O=C1CN(C(=O)c2ccccc2Br)C(c2ccc(F)cc2)c2cc(F)ccc2N1 (centres undefined)	i	i	i	i	?	i
CCOC(=O)c1[nH]c(C=O)c(C(=O)OCC)c1C	0.651µM	0.651µM	1.64µM	i	i	3.66µM
CCOc1ccc(NC(=S)N2CCC(NC(=O)c3ccccc3C)CC2)cc1	i	i	i	i	i	i
N[C@H](C(=O)O)[C@@H](O)c1ccc(O)c(O)c1	i	?	nt	nt	nt	nt
OC1CCCN(c2c3c(nc4cc(-c5cccc(F)c5)nn24)CCCC3)C1 (centres undefined)	?	23.1µM	i	i	i	i
NNc1ccccc1C(F)(F)F	i	i	i	i	i	i
CN1c2ccccc2N(C)C1c1ccc2c(c1)OCO2	16µM	23µM	i	i	i	?
COc1cc(C(=O)Nc2sc3c(c2C(=O)NCc2ccco2)CCCC3)cc(OC)c1OC	21µM	?	i	i	i	i
CCN(CC(=O)Nc1c(Cl)cccc1Cl)C(=O)C1CCN(c2ncnc3sc(C)c(C)c23)CC1	?	i	i	i	?	i
COc1cc2c(cc1C(F)(F)F)N(C(=O)Nc1cc(F)cc(-c3cccnc3)c1)CC2	3.5µM	4.5µM	11µM	nt	nt	?
